MCF10A rerep: inducers of DNA re-replication in MCF 10A breast cells | 350,000 compounds, 2.9% hits | MCF 10A DNA re-replication, Hoechst nuclear intensity, 48 h | Potency, µM (titrated, usually from 46.1 µM), actives largely listed as activators | AID 624296; also: nearly all actives have a fitted effect of over 50% in size
DT40 TDP1 no CPT: qHTS for Inhibitors of human tyrosyl-DNA phosphodiesterase 1 (TDP1): qHTS in cells in absence of CPT | DT40 Tdp1-/- hTDP1 cells, no CPT, ATP luminescence, 48 h | Potency, µM (doses to about 46.2 µM), most hits filed as inhibitors | 420,000 compounds, 15% hits | AID 686978, 2013; also: nearly all actives have a fitted effect of over 55% in size
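Chicken DT40 Tdp1-/- cells complemented with human TDP1, screened without camptothecin (DMSO vehicle only), 400 cells/well. Compounds pin-transferred, cells incubated at 37 °C for at least 48 hr. Growth read as ATP-dependent luminescence (CellTiter-Glo, 30 min at RT).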
SW480 rereplic: inducers of DNA re-replication in SW480 colon cancer cells. SW480 DNA re-replication, Hoechst DNA content imaging, 48 h. Potency, µM (doses to about 46.1 µM), most hits filed as activators. 340,000 compounds, 1.8% hits. AID 624297; also: nearly all actives have a fitted effect of over 55% in size
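SW480 cells exposed to compounds for 48 hr at 37 C, 5% CO2, then Hoechst-stained 40 min. Nuclear DNA content imaged by fluorescence scanning (405 nm excitation, 500-530 nm emission); re-replication scored as increased high-intensity nuclei.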
DT40 TDP1 CPT: growth inhibition of DT40 Tdp1-/-;hTDP1 cells with camptothecin (screen for TDP1 inhibitors) | chicken DT40 Tdp1-/-;hTDP1 cells + 20 nM CPT, ATP luminescence, 48 h | Potency, µM (series often up to 46.2 µM), usual class: inhibitors | 420,000 compounds, 12% hits; also: nearly all actives have a fitted effect of over 55% in size
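Chicken DT40 Tdp1-/- cells stably complemented with human TDP1 were seeded at 400 cells/well in medium containing 20 nM camptothecin, exposed to pin-transferred compounds, and grown at 37 °C for at least 48 hr. Viability was read as ATP luminescence.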
BCR signal inh: blocks chronic active B-cell receptor signaling. Potency, µM (series often up to 46.1 µM), usual class: inhibitors. ABC-DLBCL IkBa-CBG/CBR reporter, luminescence ratio, 4 h. 340,000 compounds, 0.05% hits; active = well fitted inhibition curve with a large enough effect in the signal ratio, with a control signal flat, not every such curve was filed as active; inconclusive = small, poorly fitted or top-dose-only effect, or effect the other way, or a change in a side signal; the % refers to the signal ratio
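Cell line TMD8 (human ABC DLBCL), stably expressing tet-inducible CBG68-IkBa fusion and CBR; IMDM/0.5% FBS; cpd up to 46 uM; dox induction, 4 h, 37C/5% CO2; dual luminescence; green/red ratio; MG132 control.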
IL1B secr inh: blocks inflammasome-driven IL-1 beta release | activity change, % at 57.5 µM | THP-1 LPS/ATP IL-1B secretion, AlphaLISA, 16 h; active compounds read low | 360,000 compounds, 4.7% hits | AID 743279; in the data active = activity change below about -50%; inconclusive = mostly about -30% to -49%
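THP-1 cells pretreated 1 hr with compounds (up to 57.5 uM final), then stimulated with LPS (250 ng/mL final) plus ATP (1.25 mM final); secreted IL-1B measured by AlphaLISA after 16 hr, decreased signal indicating inhibition.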
Numbers stand for hits; – = inactive; ? = inconclusive; · = no result given; [ ] = remark or other dose. A selection: hits, their analogues and other compounds. The true share with any hit is near 19%. Unless noted, calls follow the shape of the dose curve; as a rule, active = well fitted curve in the direction sought with a large enough effect; inconclusive = small, poorly fitted or top-dose-only effect, or another doubt; inactive = no such curve, though single readings can be large; an effect the other way counts as inactive or inconclusive.

SMILES	MCF10A rerep	DT40 TDP1 no CPT	SW480 rereplic	DT40 TDP1 CPT	BCR signal inh	IL1B secr inh
O=C(CNc1ccc(Cl)cc1)c1ccc(Br)cc1	–	–	–	–	?	–
CCc1nc2nc(C)c(NS(=O)(=O)c3ccc(Cl)s3)c(=O)n2[nH]1	–	–	–	–	–	–
COc1cc(C)c(CN2CCC3(CCC(CNC(=O)c4ccnn4C)O3)CC2)cc1C (stereo unspecified)	·	–	·	16µM	·	·
C/C(=N\NC(=O)Cc1ccc(Cl)cc1)c1cccnc1	–	–	–	–	–	–
Cc1cccc(NC(=S)NC(=O)c2ccco2)c1C	–	–	–	–	–	–
Cc1ccccc1NC(=O)/C=C1\SC(=O)NC1=O	23µM	?	?	–	?	–
CCOC(=O)C1CCCN(C(=O)c2ccc(Cl)c(S(=O)(=O)N3CCc4ccccc43)c2)C1 (stereo unspecified)	?	13µM	–	?	·	–
COCC(O)Cn1ccnc1[N+](=O)[O-] (stereo unspecified)	·	?	·	–	·	–
Cc1c(C(=O)Nc2ccc(Cl)cc2)c2ccccn2c1C(=O)c1ccc([N+](=O)[O-])cc1	–	?	–	–	–	–
CC(=O)c1cccc(NC(=O)C2CCCN(S(=O)(=O)c3cccc4cccnc34)C2)c1 (stereo unspecified)	–	?	–	21µM	?	–
NC1=NC[C@@H](Cc2ccc(O)cc2)N1CCc1cccc2ccccc12	–	?	–	18.4µM	?	–
CC(C)(C)c1ccc(OCCOCCn2c(-c3ccc(Cl)cc3)nc3ccccc3c2=O)cc1	·	–	·	–	·	·
O=C(CCC1CCCCC1)Nc1cccnc1	–	–	?	–	–	–
Cc1cc(C)cc(NC(=O)NCCc2c(C)nn(C)c2C)c1	·	–	·	–	·	·
CS(=O)(=O)N1CCC[C@@]2(CCN(c3ccccc3)C2)C1	·	?	·	–	·	·
COc1cc(NC(=S)N2CCCC2)cc(OC)c1	–	–	?	?	–	–
COc1ccc(-c2csc(Nc3cccc(C)n3)n2)cc1	–	?	–	?	?	–
COC(=O)[C@]12CCCCC=C1N(Cc1ccc(Cl)cc1Cl)C(=O)[C@H](CC(=O)NCCc1ccccc1OC)C2	·	?	·	?	·	-61
COC(=O)c1n[nH]n(-c2ccccc2)c1=O	·	–	·	–	·	·
CC(C)C(c1nnnn1C1CCCCC1)N1CCc2ccccc2C1 (stereo unspecified)	–	?	–	–	–	-78.5
CC(C)CN(C(=O)C1=NN(c2ccccc2)C(=O)CC1)c1c(N)n(Cc2ccccc2)c(=O)[nH]c1=O	–	–	–	–	–	–
CCOC(=O)c1ccc(S(=O)(=O)N2CCC(C(=O)NCC3CCCCC3)CC2)cc1	–	–	?	–	–	–
C/C(=N/NC(=O)Cc1cccc2ccccc12)c1cccs1	–	16µM	–	?	–	–
COc1ccccc1C1CCCN1Cc1nc(-c2ccc(C)s2)oc1C (stereo unspecified)	?	?	–	18µM	–	–
CN(C)CCCCCCN(C)C	–	·	–	·	·	·
SMILES	MCF10A rerep	DT40 TDP1 no CPT	SW480 rereplic	DT40 TDP1 CPT	BCR signal inh	IL1B secr inh
COc1ccccc1-c1sc2ccccc2c1C#Cc1ccc(N(C)C)cc1	?	?	8.2µM	–	–	–
CCc1ccc(CNC(=O)c2cnc3sc(N4CCCC4)nn3c2=O)cc1	·	–	·	–	·	·
CCCCNC(=O)C[C@@H]1C[C@@]2(C(=O)OCC)CCC=C2N(Cc2ccc(Cl)cc2Cl)C1=O	·	16µM	·	?	·	?
COc1ccc(NC(=O)CCS(=O)(=O)c2nc(-c3cccs3)cc(C(F)(F)F)n2)cc1	·	5.2µM	·	4.6µM	·	·
Cc1ccc(NC(=O)Cn2c(O)c(N=NC(=O)c3ccncc3)c3ccccc32)cc1	–	–	–	?	?	–
Cc1ccc(C(=O)NCC(C)NC(=O)c2ccc(C)c([N+](=O)[O-])c2)cc1[N+](=O)[O-] (stereo unspecified)	–	15µM	–[9.22 µM]	?	·	–
COc1cccc(C2c3[nH]c4ccccc4c3C[C@H]3C(=O)N(C4CCN(Cc5ccccc5)CC4)CC(=O)N23)c1 (stereo partly specified)	–	?	?	23µM	?	-58
CC1CCCCN1CCCNC(=O)c1cc(Sc2ccc(Cl)cc2)nc2ccccc12 (stereo unspecified)	·	21µM	·	18µM	–	·
Clc1ccc(-c2nc3c4ccccc4ccn3c2Cc2ccccc2)cc1	·	10µM	·	16µM	·	–
OC[C@@H]1CN(Cc2ccco2)C[C@H](n2cnc3c(NCc4ccncc4)ncnc32)O1	·	–	·	–	·	–
Cc1cc(C)c2nc(N3CCCN(C(=O)c4cnccn4)CC3)c(C#N)cc2c1	?	16µM	?	23µM	–	–
CC(C)(C)c1ccc(OCCC(=O)OCC(=O)NC(=O)NC2CCCC2)cc1	?	18µM	–	18µM	–	-86
CC(C)(C)OC(=O)NCCCCCO	–	–	–	–	–	–
CCOC(=O)CSc1nc2c(sc3ccccc32)c(=O)n1Cc1ccc(C)cc1	·	?	·	20.6µM	–	·
CC(C)C[C@H]1CNC(=S)N1CC1CCCN1C[C@H](CC(C)C)N1C[C@H](CC(C)C)N(CC2CCCCCC2)C1=S (stereo partly specified)	–	16µM	–	18µM	·	–
Cc1ccnc(SCC(=O)c2ccc(Br)cc2)c1C#N	?	21µM	?	?	?	–
Cc1ccn2cc(-c3ccc(NS(=O)(=O)c4ccccc4)cc3)nc2c1	?	29.1µM	–	?	–	–
COc1ccc2nc(NC(=O)c3nc(S(=O)(=O)Cc4ccccc4F)ncc3Cl)sc2c1	·	1.5µM	·	0.92µM	·	·
Cc1cc(C(=O)N2CCCC(C(=O)c3ccc(Oc4ccccc4)cc3)C2)n[nH]1 (stereo unspecified)	–	13µM	?	20.6µM	–	?
CCOC(=O)c1cc(C(C)(C)C)oc1CNC(=O)c1c(C)oc2c1CCCC2	21µM	?	–	?	?	–
CCCCc1ccc(NC(=O)c2ccc(=O)n(Cc3cccc(C)c3)c2)cc1	·	18.4µM	·	?	·	·
O=C(CN1CCN(S(=O)(=O)c2ccccc2)CC1)Nc1ccc2c(c1)CCC2	–	15µM	–	?	–	?
COc1ccc(Cn2c(CCC(=O)Nc3ccc(C)cc3)nc3cccnc32)cc1	?	15µM	–	?	–	?
CCOC(=O)N1CCN(Cc2nc3cc(NC(=O)CC)ccc3n2C)CC1	–	–	–	–	–	–
COCCCNC(=O)C[C@@H]1C[C@@]2(C(=O)OC)CCCCC=C2N(Cc2ccco2)C1=O	·	–	·	–	·	–
Cc1cc(C)c(S(=O)(=O)N2CCCC(C(=O)NC3CCCC3)C2)c(C)c1 (stereo unspecified)	–	20.6µM	–	?	–	–
CCOc1ccc(C(=O)N2CCCCCC2)cc1	–	–	–	–	–	–
